# Laboratory results: PubChem BioAssay AID1346428 (National Center for Advancing Translational Sciences (NCATS), 2018)
# The campaign covered roughly 48,000 compounds. About 1,200 (2.5%) were called active. About 2% were inconclusive and are not listed.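 Rule for the calls: active = activation of at least 60% and not above a set upper limit (about 1 call in 100 departs from these limits); inconclusive = activation of 40% to 60%, or above that upper limit; inactive = activation under 40%.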 This excerpt belongs to a sample that is enriched for actives.
# Molecular target: Probable G-protein coupled receptor 32 (Homo sapiens) (UniProt O75388)
# Experiment: qHTS for Agonists of Human Resolvin D1 Receptor DRV1; note: 0% is about no effect
# Conditions: CHO-K1 GPR32 beta-arrestin PathHunter luminescence, 90 min; at 76.9 µM; active compounds read high; zero percent set by DMSO-only wells
# Procedure, shortened: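 CHO-K1 cells stably expressing ProLink-tagged GPR32 and Enzyme Activator-tagged beta-arrestin were seeded at 2,500 cells/well overnight, exposed to compounds for 90 min at 37 °C, then read by beta-Gal complementation chemiluminescence after 1 h detection reagent.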
# Sequence of Probable G-protein coupled receptor 32 (Homo sapiens) (O75388 whole entry, looked up): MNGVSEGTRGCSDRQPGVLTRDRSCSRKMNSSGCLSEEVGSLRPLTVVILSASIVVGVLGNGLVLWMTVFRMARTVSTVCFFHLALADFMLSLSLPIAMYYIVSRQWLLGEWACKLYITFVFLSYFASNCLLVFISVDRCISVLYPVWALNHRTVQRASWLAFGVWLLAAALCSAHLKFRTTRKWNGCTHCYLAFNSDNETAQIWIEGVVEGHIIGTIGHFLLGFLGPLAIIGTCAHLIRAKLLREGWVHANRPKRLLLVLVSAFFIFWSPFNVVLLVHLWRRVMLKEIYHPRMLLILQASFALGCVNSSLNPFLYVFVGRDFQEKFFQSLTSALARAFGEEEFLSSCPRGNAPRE
row,Compound,activation
1,COc1ccc(C(=O)Nc2ccc(-n3nncc3-c3ccccc3)cc2)cc1OC,-15.2% (inactive)
2,COc1ccc(NC(=O)CCCN2C(=O)CCn3nc(-c4cn(C)c5ccccc45)cc32)cc1OC,17.2% (inactive)
3,COc1ccc(CCC(=O)NCCc2csc(-c3ccc(Cl)cc3)n2)cc1,65.3% (active)
4,Cc1ccc(OCC(=O)Nc2ccc(OCc3cc(=O)n4c(C)csc4n3)cc2)cc1C,-16.1% (inactive)
5,CC(C)c1ccc(NC(=O)c2ccc3c(O)c(S(=O)(=O)c4ccccc4)c(=O)[nH]c3c2)cc1,-0.853% (inactive)
6,O=C(CSc1oc(-c2ccccc2)nc1S(=O)(=O)c1ccc(Br)cc1)NC1CCCCC1,-14.8% (inactive)
7,Cc1ccc(Cl)cc1N1CCN(S(=O)(=O)c2cc3[nH]c(=O)c(=O)[nH]c3cc2C)CC1,97% (active)
8,Cc1ccccc1OCc1ccc(-c2nc(C#N)c(N3CCCCC3)o2)o1,-28.2% (inactive)
9,O=C(CSc1ncc(CO)n1Cc1ccc(F)cc1)NCc1ccco1,7.63% (inactive)
10,Cc1ccccc1Cn1nc(C)c(NC(=O)c2cc(-c3ccc(F)cc3)on2)c1C,6.09% (inactive)
11,Cn1c(C(=O)Nc2cccc(C(F)(F)F)c2)cc2c(=O)n3ccccc3nc21,4.29% (inactive)
12,COc1cc(CNCCSc2nnnn2C)ccc1OCc1ccc(Cl)cc1Cl,60% (active)
13,COc1cccc(CNc2nccn(-c3ccc(OC)c(OC)c3)c2=O)c1,-0.901% (inactive)
14,CC1CCCCN1Cc1c(O)ccc2c(=O)c(-c3cccc(Cl)c3)c(C(F)(F)F)oc12 (stereo unspecified),-11.7% (inactive)
15,CCn1cc(C(=O)NCc2ccccc2)c(=O)c2cc(S(=O)(=O)N3CCCCC3)ccc21,0.542% (inactive)
16,O=C(CCS(=O)(=O)c1ccc2c(c1)NC(=O)CO2)Nc1cccc(C(F)(F)F)c1,13.3% (inactive)
17,CCC1CCCCN1Cc1c(O)ccc2c(=O)c(Oc3ccccc3Cl)c(C(F)(F)F)oc12 (stereo unspecified),102% (active)
18,CC(=O)c1ccc(S(=O)(=O)N2CCC(Oc3ccc(-n4cnnn4)cc3)CC2)cc1,-8.41% (inactive)
19,Cc1ccccc1C(=O)Nc1nnc(S(=O)(=O)N(C)c2ccc(Cl)cc2)s1,8.7% (inactive)
20,CCOCCn1ccc2c(OCC(=O)NCc3ccc(C)cc3)cccc2c1=O,-7.09% (inactive)
21,CCOc1ccc(CCNC(=O)CSc2cc(=O)n(C)c3ccc(Cl)cc23)cc1OCC,-7.71% (inactive)
22,COc1cccc(N=C2SC(C(=O)Nc3cccc(Cl)c3)CC(=O)N2C)c1 (stereo unspecified),68.2% (active)
23,CC(C)(C)c1ccc(S(=O)(=O)Nc2ccc(O)c(Sc3nc4ccccc4s3)c2)cc1,2.42% (inactive)
24,CCC(=O)N1CCc2cc(Br)cc(S(=O)(=O)NCc3ccc(Cl)cc3)c21,19.3% (inactive)
25,COc1ccc(CNC(=O)CCc2c(C)nn(-c3ccc(N4CCCC4)nn3)c2C)cc1,-8.15% (inactive)
26,Cc1ccc(Cl)cc1N(C)C(=O)C1CCCN(c2ncnc3onc(-c4ccc(F)cc4)c23)C1 (stereo unspecified),-22% (inactive)
